In the library only some 0.81% were active in any assay of this set; here they are far more common.
LRH-1 inv ag = NR5A2 inverse agonism in reporter assay; inhibition, % at 3.6 µM; AID 602396; 360,000 compounds, 0.13% hits; HEK293T StAR-luciferase reporter, LRH-1 transfected, 24 h; O00482;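 active = inhibition above the mean inhibition of all tested compounds plus 3 SD, cut at about 73% in these data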
NCOA1 inh = inhibits human SRC1 coactivator. HEK293 GAL4-SRC1 luciferase reporter, luminescence. inhibition, % at 3.6 µM. 360,000 compounds, 0.12% hits;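 active = inhibition above the campaign mean plus 3 SD, with each screening campaign given its own cutoff, cut at about 60% in these data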
NCOA2 inhibitor = human SRC2 (NCOA2) inhibition | HEK293 GAL4-SRC2 luciferase reporter, luminescence | 370,000 compounds, 0.17% hits | inhibition, % at 9 µM;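 active = inhibition above the mean inhibition of all tested compounds plus 3 SD, set per campaign, cut at about 52% in these data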
NCOA3 inh = inhibitors of human steroid receptor coactivator 3 (SRC3). Q9Y6Q9. HEK293 GAL4-SRC3 luciferase reporter, luminescence. inhibition, % at 3.6 µM. 360,000 compounds, 0.17% hits. AID 588352;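 active = inhibition above a per-campaign cutoff, the mean of all compounds plus 3 SD, cut at about 60% in these data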;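 also: higher means less SRC3-driven luciferase light from the GAL4 reporter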
NR2F2 inh = blocks human COUP-TFII nuclear receptor. inhibition, % at 8.6 µM. HEK293T NGFI-A luciferase reporter, luminescence. 370,000 compounds, 0.7% hits. AID 686940;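 active = inhibition above a per-plate cutoff, mean inhibition of test wells between control levels plus 3 SD, cut at about 38% in these data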;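 also: cells cotransfected with COUP-TFII expression vector driving the NGFI-A reporter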
Target sequence (P24468 whole entry, looked up): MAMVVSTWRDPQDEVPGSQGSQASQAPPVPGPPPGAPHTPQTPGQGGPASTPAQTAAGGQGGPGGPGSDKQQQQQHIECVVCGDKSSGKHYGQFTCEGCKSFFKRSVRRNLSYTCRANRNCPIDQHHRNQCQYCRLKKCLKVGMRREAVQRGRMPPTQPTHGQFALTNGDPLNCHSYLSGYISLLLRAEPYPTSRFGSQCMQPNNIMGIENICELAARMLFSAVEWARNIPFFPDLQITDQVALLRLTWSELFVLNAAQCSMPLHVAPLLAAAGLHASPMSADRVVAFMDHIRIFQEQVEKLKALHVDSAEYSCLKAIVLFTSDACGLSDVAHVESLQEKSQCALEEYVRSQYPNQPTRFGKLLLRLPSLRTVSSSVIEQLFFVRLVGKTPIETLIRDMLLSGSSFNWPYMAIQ
Gal4-VP16 ctr = inhibits VP16 reporter, flagging COUP-TFII antagonist hits | shares compounds with NR2F2 inh | HEK293 Gal4-VP16 luciferase reporter, luminescence | inhibition, % at 8.5 µM | 2,500 compounds, 25% hits; in the data active = inhibition above about 13%
NR2F2 inh conf = confirmation of human COUP-TFII (NR2F2) inhibitors. inhibition, % at 8.5 µM. shares compounds with NR2F2 inh. 2,500 compounds, 45% hits. AID 687008. HEK293 NGFI-A luciferase reporter, luminescence;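 active = mean inhibition over three repeats above a set limit taken from the earlier primary screen, cut at about 38% in these data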
Of the large screens only hits and unclear results are named; the others gave an inactive call (follow-up assays come after a bar, where shown).

Cc1cc2c(=Cc3ccc(N(C)C)cc3)c3ccccc3n2[n+]1C	LRH-1 inv ag 76, NR2F2 inh 75 | Gal4-VP16 ctr inactive | NR2F2 inh conf 63
O=C(O)c1cc(N/N=C/c2ccc3c(c2)OCO3)ccc1Cl	none
Nc1nonc1C(=O)NCCNCc1cc(Br)ccc1OCc1ccccc1F	NR2F2 inh 66 | Gal4-VP16 ctr 19 | NR2F2 inh conf inactive
CCOC(=O)c1ccc(NC(=O)c2ccc(CN3CCc4ccccc4C3)cc2)cc1	NR2F2 inh 51 | Gal4-VP16 ctr inactive | NR2F2 inh conf 54
C=CCNc1nc2c(c(=O)n(C)c(=O)n2C)n1CC	none
Cc1cc(Cl)c(S(=O)(=O)NC(C(=O)O)C(C)C)cc1OCC(=O)NC1CCCCC1 (centres undefined)	none
Fc1ccc(NC(=S)N2CCCN(c3ccc(C(F)(F)F)cn3)CC2)c(F)c1	NR2F2 inh 64 | Gal4-VP16 ctr inactive | NR2F2 inh conf 63
Cc1ccccc1Cn1cc(CN2[C@H](Cc3ccccc3)COc3cc(Br)ccc3S2(=O)=O)nn1	none (no result: LRH-1 inv ag, NCOA1 inh, NCOA3 inh)
O=C1N(c2ccccc2)C[C@@H]2C[C@@H](c3cc4ccccc4o3)N3CCC[C@@]123	LRH-1 inv ag 95, NCOA1 inh 90, NCOA2 inhibitor 54, NCOA3 inh 88, NR2F2 inh 80 | Gal4-VP16 ctr inactive | NR2F2 inh conf 74
CN1OC[C@@H]2CN[C@H](c3ccc(N4CCCCC4)cc3)C[C@@H]21	none (no result: LRH-1 inv ag, NCOA1 inh, NCOA3 inh)
COC(=O)[C@@H]1[C@H](O[Si](C)(C)C(C)(C)C)[C@H]2O[C@H]2C[C@H]1S(=O)(=O)c1ccccc1	none (no result: LRH-1 inv ag, NCOA1 inh, NCOA2 inhibitor, NCOA3 inh)
O=C(CSc1nnc(-c2cccnc2)n1-c1ccc(Cl)cc1)c1ccc2ccccc2c1	none (no result: LRH-1 inv ag, NCOA1 inh, NCOA3 inh)
COc1ccc(C(=O)N2CCC[C@@H]2C(=O)N2CCC[C@@H]2C(=O)NCc2ccccc2)cc1F	none (no result: LRH-1 inv ag, NCOA1 inh, NCOA3 inh)
CC(=O)c1ccc(S(=O)(=O)N2CCN(CCOc3ccc(Br)cc3)CC2)cc1	NR2F2 inh 63.0 | Gal4-VP16 ctr inactive | NR2F2 inh conf 49.7
Cc1ccc(C)c(NC(=O)CN(C)C(=O)c2cccc(S(=O)(=O)N3CCCC3)c2)c1	none
S=C(Nc1ccc(Cl)c(Cl)c1)Nc1nnc(-c2ccncc2)s1	none (no result: LRH-1 inv ag, NCOA1 inh, NCOA2 inhibitor, NCOA3 inh)
COC(=O)C1=C(C)N(CC(C)C)C(=S)NC1c1ccc(Cl)cc1 (centres undefined)	none (no result: LRH-1 inv ag, NCOA1 inh, NCOA3 inh)
COc1cc(SC)ccc1C(=O)Nc1ncc(C)s1	NCOA2 inhibitor 53, NR2F2 inh 48 | Gal4-VP16 ctr inactive | NR2F2 inh conf inactive
Cn1nc(C(C)(C)C)cc1C(=O)NCc1cc(F)cc2c1OCOC2	NR2F2 inh 63.3 | Gal4-VP16 ctr inactive | NR2F2 inh conf 60.7
Clc1ccc(-c2nnc(CSc3nnc(-c4cccs4)n3Cc3ccccc3)o2)cc1	NR2F2 inh 51 | Gal4-VP16 ctr inactive | NR2F2 inh conf 47
CCCCCC(=O)N1CC2(CC(c3cccc(NC(=O)COc4ccc(Cl)cc4)c3)=NO2)C[C@@H]1C(N)=O (some centres undefined)	NR2F2 inh 42 | Gal4-VP16 ctr inactive | NR2F2 inh conf inactive
CC(C)(C)c1ccc(Oc2ccc(NC(=O)c3ccccc3C(=O)O)cn2)cc1	NCOA2 inhibitor 85, NR2F2 inh 80 | Gal4-VP16 ctr 47 | NR2F2 inh conf inactive
Cc1ccc(NS(=O)(=O)c2cccc(C(=O)NC3CCN(Cc4ccccc4)CC3)c2)c(C)c1	NR2F2 inh 56.4 | Gal4-VP16 ctr inactive | NR2F2 inh conf inactive
CCOc1ccc(S(=O)(=O)N2CCN(S(=O)(=O)c3ccc(C(C)=O)cc3)CC2)cc1	none
Cc1cc(N2CCN(C/C=C/c3ccccc3)CC2)n2ncnc2n1	NR2F2 inh 40 | Gal4-VP16 ctr inactive | NR2F2 inh conf inactive
O=[N+]([O-])c1ccc(C[n+]2cccc3c4ccccc4ccc32)cc1	NR2F2 inh 58 | Gal4-VP16 ctr inactive | NR2F2 inh conf inactive
CCCCCC(=O)N(O)C1CC(=O)N(c2ccccc2)C1=O (centres undefined)	NR2F2 inh 41.1 | Gal4-VP16 ctr inactive | NR2F2 inh conf inactive
Cn1cc(S(=O)(=O)N2CCc3ccccc32)cc1C(=O)NC(C)(C)C	NR2F2 inh 59 | Gal4-VP16 ctr inactive | NR2F2 inh conf 45
Cc1ccc(S(=O)(=O)N(C)CCCC(=O)Nc2ccncc2)cc1	NR2F2 inh 42 | Gal4-VP16 ctr inactive | NR2F2 inh conf inactive
Cc1ccc(NC(=O)C2CC(=O)N(Cc3ccccc3)C2)cc1S(=O)(=O)N1CCCCCC1 (centres undefined)	none
COC(=O)[C@]12C[C@H](CC(=O)NCc3ccc(OC)c(OC)c3)C(=O)N(Cc3ccc(Cl)cc3Cl)C1=C[C@H](C(C)C)O[C@@H]2C1CC1	none (no result: LRH-1 inv ag, NCOA1 inh, NCOA3 inh)
CN(C)c1cc[n+](CC(=O)c2ccc(-c3ccccc3)cc2)cc1	LRH-1 inv ag 86, NR2F2 inh 52 | Gal4-VP16 ctr inactive | NR2F2 inh conf 48
C=CCn1c(C)cc(C(=O)COc2ccc(C)nc2[N+](=O)[O-])c1C	NCOA2 inhibitor 61, NR2F2 inh 40 | Gal4-VP16 ctr inactive | NR2F2 inh conf inactive
COCCNc1nc(NCc2ccc(C(C)C)cc2)c2sccc2n1	NR2F2 inh 38 | Gal4-VP16 ctr inactive | NR2F2 inh conf inactive
Cc1cccc(C)c1NC(=O)N1CCN(c2nc3ccccc3s2)CC1	NR2F2 inh 48 | Gal4-VP16 ctr inactive | NR2F2 inh conf inactive
CCN1/C(=C/c2ccc3cc(C)ccc3[n+]2CC)Sc2cc(C)ccc21	NR2F2 inh 63 | Gal4-VP16 ctr inactive | NR2F2 inh conf 53
Cc1ccc(C)c(NC(=O)CN(C)C(=O)c2cccc(S(=O)(=O)N3CCN(Cc4ccccc4)CC3)c2)c1	NR2F2 inh 44.5 | Gal4-VP16 ctr inactive | NR2F2 inh conf inactive
O=C(Nc1nc(-c2ccc(S(=O)(=O)N3CCCCCC3)cc2)cs1)c1cccs1	NR2F2 inh 55 | Gal4-VP16 ctr inactive | NR2F2 inh conf inactive
CCn1c(N)nc2c1c(=O)n(C)c(=O)n2C	none
Cc1ccc(OCC(=O)Nc2ccncc2)cc1C	none
COc1ccc(-c2nsc3c(N4CCCCC4)ncnc23)cc1	NR2F2 inh 57 | Gal4-VP16 ctr inactive | NR2F2 inh conf 63
CC(=O)OC[C@H]1O[C@H](C#Cc2ccc(C(C)(C)C)cc2)C=C[C@H]1OC(=O)Nc1ccccc1	none (no result: LRH-1 inv ag, NCOA1 inh, NCOA3 inh)
O=C(Nc1ccccc1)Nc1nc2ncccn2c1-c1ccc(F)c(F)c1	none (no result: LRH-1 inv ag, NCOA1 inh, NCOA3 inh)
Cc1nnc(SCC(=O)N2CCC(c3noc4ccc(F)cc34)CC2)s1	NCOA1 inh 62, NCOA3 inh 63, NR2F2 inh 49 | Gal4-VP16 ctr inactive | NR2F2 inh conf inactive
CCC(=O)N(c1ccccc1)C1CCN(C(=O)C(Cc2ccccc2)NC(C)=O)CC1 (centres undefined)	none (no result: LRH-1 inv ag, NCOA1 inh, NCOA3 inh)
Cc1ccc(-c2nc(NC(=O)c3nn(C)cc3[N+](=O)[O-])sc2C)cc1C	none
O=C(c1ccc(Cn2ccc([N+](=O)[O-])n2)cc1)N1CCN(Cc2ccccc2)CC1	none
CCN(C1CCCCC1)S(=O)(=O)c1ccc(S(=O)(=O)NCCc2ccncc2)cc1	none
CC(C)NC(=O)N[C@H]1C[C@@H]2O[C@@H](CO)CC[C@@H]2O[C@@H]1CCc1ccc(-c2ccccc2F)cc1	none (no result: LRH-1 inv ag, NCOA1 inh, NCOA3 inh)
Cc1cccc(N=Nc2ccc(O)c3ncccc23)c1	none
